Measured values published in ChEMBL document CHEMBL1157539, “Thousands of chemical starting points for antimalarial lead identification” (Nature, 2010).

How the values were obtained:
Type in all cases: functional
Plasmodium falciparum [1] = experiment: GSK_TCMDC: Inhibition of Plasmodium falciparum 3D7 in whole red blood cells, using parasite LDH activity as an index of growth. Test compounds present at 2uM
Plasmodium falciparum [2] = experiment: GSK_TCMDC: Inhibition of Plasmodium falciparum Dd2 in whole red blood cells, using parasite LDH activity as an index of growth. Test compounds present at 2uM
HepG2 = experiment: GSK_TCMDC: Percent inhibition of human HepG2 cell line. Test compounds present at 10uM.

| SMILES | Inhibition (Plasmodium falciparum [1]) [%] | Inhibition (Plasmodium falciparum [2]) [%] | Inhibition (HepG2) [%] |
| --- | --- | --- | --- |
| CN1CCN(c2cc3c(cc2Cl)CCN3C(=O)Cc2ccc(Cl)c(NC(=O)Nc3cccc([N+](=O)[O-])c3)c2)CC1 | 99 | 51 | 0 |
| O=C(NCCN1CCCCC1)c1cc2cc(-c3ccccc3)ccc2n1S(=O)(=O)c1ccccc1 | 90 | 0 | 15 |
| CCCc1cc(N2CCC(N(CC)CC)C2)nc(Nc2ccc(OC)cc2)n1 (centres undefined) | 90 | 4 | 9 |
| CC(C)CCNCc1ccc(OCc2cccc(COc3ccc(CNCCC(C)C)cc3I)c2)c(I)c1.Cl | 91 | 49 | 99 |
| COc1ccc(/N=[N+](\[O-])c2ccccc2/[N+]([O-])=N/c2ccc(OC)cc2)cc1 | 84 | 29 | 13 |
| Cc1nc(C)c(-c2ccc(C(=O)c3ccccc3)cc2)c(O)c1Br | 95 | 96 | 0 |
| CCOC(=O)CCCc1cc(NC2CCN(C)CC2)nc(Nc2ccc(OC)cc2)n1 | 99 | 17 | 41 |
| CC(=O)c1c(CC(=O)O)c2ccccc2n1O | 98 | 0 | 16 |
| Cc1cccc2nc(-c3ccc(-c4ccc(CN5CCC(CCN6CCCCC6)CC5)cc4)cc3)[nH]c12.O=C(O)C(F)(F)F | 100 | 100 | 99 |
| COc1ccccc1CNc1nc(Nc2ccccc2C)nc2ccccc12 | 100 | 67 | 24 |
| Cc1ccc2c(c1)NCC21CCN(C[C@@H](O)C2CCN(c3cc(C#N)ccn3)CC2)CC1C (some centres undefined) | 90 | 79 | 28 |
| Cc1cccc2nc(-c3cccc(-c4ccc(CNCCCN5CCCC5=O)cc4)c3)[nH]c12.O=C(O)C(F)(F)F | 100 | 38 | 5 |
| COc1cc(Br)ccc1N1CCN(CCCCNC(=O)c2ccc(NC(=O)c3ccc(Cl)cc3)cc2)CC1.Cl | 96 | 33 | 55 |
| CCCCc1ccc(NC(=O)Nc2ccc3c(c2)CCNCC3)cc1.Cl | 95 | 43 | 16 |
| OC(COc1ccccc1-c1nc2ccccc2o1)CN1CCCN(CCc2ccccc2)CC1 (centres undefined) | 97 | 2 | 39 |
| CN1CC[C@@H](Oc2cc(CNC(=O)c3ccc(-c4ccc(Cl)cc4)s3)ccc2C(F)(F)F)C1.Cl | 93 | 64 | 40 |
| CCOc1ccc2c(=NN=Cc3ccc(OC)c(OC)c3)cc(C)[nH]c2c1 | 100 | 58 | 22 |
| COc1ccc(C=NN=c2cc(C)[nH]c3c(C)cccc23)c2ccccc12 | 100 | 98 | 3 |
| COc1cc(Nc2nccc(N3CCC(NC(=O)c4cc5ccccc5s4)C3)n2)cc(OC)c1OC (centres undefined) | 96 | 50 | 2 |
| CCCCNCc1ccc(-c2nc(CN(Cc3ccc(Cl)c(Cl)c3)C(=O)CN(C)C)cs2)cc1.O=C(O)C(F)(F)F | 100 | 51 | 36 |
| OC1CCN(c2cc(-c3ccccn3)nc(-c3ccccn3)n2)CC1 | 83 | 97 | 43 |

| SMILES | Inhibition (Plasmodium falciparum [1]) [%] | Inhibition (Plasmodium falciparum [2]) [%] | Inhibition (HepG2) [%] |
| --- | --- | --- | --- |
| Cc1cccc2nc(-c3cccc(-c4ccc(CN5CCN(CCO)CC5)cc4)c3)[nH]c12.O=C(O)C(F)(F)F | 100 | 63 | 12 |
| CN(C)Cc1cccc(-c2ccc3ccnc(N)c3c2)c1 | 99 | 74 | 21 |
| CCCN(CCC)CCCN(CCCN(CCC)CCC)c1cc(C)nc(Nc2ccc3cc(Br)ccc3c2)n1.Cl | 98 | 99 | 99 |
| Br.C=CCc1cc(Br)ccc1OCCCON1C(N)=NC(N)=NC1(C)C | 95 | 97 | 61 |
| COc1cc2nc(N3CCC(CNC(=O)c4ccc(OC(F)(F)F)cc4)CC3)nc(N)c2cc1OC.O=C(O)C(F)(F)F | 100 | 98 | 16 |
| Cl.N#Cc1ccc(NC(=O)Nc2ccc3c(c2)CCN(C2CCC2)CC3)cc1 | 96 | 11 | 6 |
| COc1ccccc1CCNc1nc(C)cc(N[C@@H](CC(C)C)C(=O)Nc2ccccc2)n1.O=C(O)C(F)(F)F | 100 | 76 | 16 |
| CCC(ON1C(N)=NC(N)=NC1(C)C)c1ccccc1 (centres undefined) | 96 | 0 | 61 |
| CCn1c(-c2nonc2N)nc2c(-c3cccc(NC(=O)Nc4ccc(C(F)(F)F)cc4)c3)ncc(OCCCN)c21.O=C(O)C(F)(F)F | 94 | 63 | 36 |
| Cc1ccc2[nH]c(-c3cc(-c4cccc(C#N)c4)cnc3N)nc2c1.O=C(O)C(F)(F)F | 100 | 99 | 40 |
| Fc1ccc2[nH]c(-c3cccc(-c4ccc(CNCc5ccccc5)cc4)c3)nc2c1.O=C(O)C(F)(F)F | 100 | 89 | 27 |
| CCCCCCCC1CC(CC(=O)Nc2ccnc3ccc(OC)cc23)CN1C(=O)OC(C)(C)C (centres undefined) | 100 | 34 | 1 |
| COc1ccc(CNCCCCCCNCc2ccc(OC)c3ccccc23)c2ccccc12.Cl | 100 | 49 | 100 |
| CCCCN(CCCC)Cc1cc2ccccc2cc1O.Cl | 100 | 98 | 9 |
| Cl.Ic1cc(CNC2CCCCC2)ccc1OCc1cccc(COc2ccc(CNC3CCCCC3)cc2I)c1 | 93 | 34 | 0 |
| Cc1cccc(CN2CCN(c3ncc(C(=O)NC4CC4)cc3Cl)CC2)c1.O=C(O)C(F)(F)F | 84 | 73 | 2 |
| C=CCOc1ccc(-c2c(C)[nH]c(C)c(Br)c2=O)cc1 | 98 | 96 | 5 |
| CN(C)c1ccc(C=Cc2ccc3ccccc3n2)c(Cl)c1 | 94 | 95 | 59 |
| CN1CCN(c2ccnc3ccc(NC(=O)Nc4ccc5c(c4)CCC5=O)cc23)CC1 | 100 | 67 | 8 |
| CC(C)N(Cc1cnc2nc(N)nc(N)c2n1)c1ccc(Cl)c(Cl)c1 | 100 | 98 | 63 |
| CCc1cn2c3c(cc(C(=O)N[C@@H](Cc4cc(F)cc(F)c4)[C@H](O)CNC4CCOCC4)cc13)N(C)S(=O)(=O)CC2.O=CO | 98 | 98 | 1 |

| SMILES | Inhibition (Plasmodium falciparum [1]) [%] | Inhibition (Plasmodium falciparum [2]) [%] | Inhibition (HepG2) [%] |
| --- | --- | --- | --- |
| CC(=O)c1c[nH]c2ccc(/C=C/C(=O)NC3CCC(CCN4CCc5ccc(C#N)cc5CC4)CC3)cc12.Cl (centres undefined) | 100 | 98 | 11 |
| Clc1ccc2c(NN=Cc3cccnc3)ccnc2c1 | 100 | 86 | 0 |
| N=C(N)NC(=O)Nc1cc(Cl)c(F)c(Cl)c1 | 100 | 64 | 22 |
| CC(C)[C@H](NC(=O)c1ccc(O)c(-c2ccc(Cl)c(Cl)c2)c1)C(=O)NCCN(C)C | 92 | 1 | 0 |
| Cl.O=c1ccc2ncc(Cl)c3c2n1CC3CN1CCC(NCc2cc3c(cn2)OCCO3)CC1 (centres undefined) | 96 | 29 | 27 |
| CC(C)CNCc1ccc(-c2ccc(CNC3CCN(Cc4ccccc4)CC3)cc2)cc1.O=C(O)C(F)(F)F | 100 | 96 | 16 |
| C=CCn1cc(C2CCN(CCCCNC(=O)c3sc(-c4ccc(C(F)(F)F)cc4)nc3CO)CC2)c2cc(OC)ccc21 | 91 | 4 | 40 |
| N#Cc1cccc(NC(=O)Nc2ccc(-c3csc(-c4nc5ccccc5[nH]4)c3)cc2)c1 | 100 | 97 | 63 |
| Cc1cc2nc(-c3ccc(/C=C/C(=O)NCCc4ccccc4)cc3)[nH]c2cc1C | 98 | 13 | 3 |
| Cc1cc(N2CCN(C)CC2)nc2ccc(NC(=O)c3cccc(N(C)C)c3)cc12 | 85 | 23 | 9 |
| O=C(C1CCCC1)N1CCOC(CCN2CCC(c3ccccc3)CC2)(c2ccc(Cl)c(Cl)c2)C1 (centres undefined) | 88 | 77 | 16 |
| Cc1ccc(O)c(CN2CCCC(COC(c3ccc(F)cc3)c3ccc(F)cc3)C2)c1 (centres undefined) | 98 | 98 | 19 |
| Cl.O=c1cc(NCCCNCc2cc3ccccc3s2)[nH]c2ccccc12 | 89 | 0 | 3 |
| CCN(CC)CC(O)CNc1c2ccc([N+](=O)[O-])cc2nc2cc(OC)c(OC)cc12.Cl (centres undefined) | 100 | 100 | 78 |
| COc1cc2nc(NCCc3ccccc3)nc(NCc3ccc(C#N)cc3)c2cc1OC | 100 | 100 | 52 |
| CN=c1nc(NN=Cc2ccccc2Cl)[nH]c(=Nc2cccc(C(F)(F)F)c2)[nH]1.Cl | 84 | 0 | 12 |
| Nc1ncnc2nc(-c3ccc(F)cc3)cc(-c3ccc(NC(=O)c4ccccc4)cc3)c12 | 100 | 97 | 0 |
| O=C(NCCN1CCOCC1)c1ccc(N2CCC(Oc3ccc4ccccc4c3)CC2)nc1 | 92 | 30 | 1 |
| Cc1ccc(O)cc1Nc1ccnc2ccc(-c3csc(CNCCN4CCOCC4)n3)cc12 | 100 | 97 | 0 |
| CC(C)(C)c1ccc2[nH]c(-c3ccc(C(=O)NCCCc4ccccc4)cc3)nc2c1 | 95 | 14 | 11 |
| COc1ccc2nccc([C@@H](O)CN3CCC(NCc4nc5cc(F)ccc5o4)CC3)c2c1.O=C(O)C(=O)O | 100 | 12 | 14 |
